The text below walks through data of paper PMC4336329 (PLoS ONE, 2015).

Screen size: about 310,000 compounds; about 14,000 (4.5%) showed an effect of 50% or more. The effect is printed as a negative number. The sample as a whole holds a higher share of strong results than the screen did.
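Also: peak tail current of the secondary pulse compared with the same well before compound.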

human ether-à-go-go-related gene (hERG) potassium channel, sequence (Q12809 whole entry, looked up): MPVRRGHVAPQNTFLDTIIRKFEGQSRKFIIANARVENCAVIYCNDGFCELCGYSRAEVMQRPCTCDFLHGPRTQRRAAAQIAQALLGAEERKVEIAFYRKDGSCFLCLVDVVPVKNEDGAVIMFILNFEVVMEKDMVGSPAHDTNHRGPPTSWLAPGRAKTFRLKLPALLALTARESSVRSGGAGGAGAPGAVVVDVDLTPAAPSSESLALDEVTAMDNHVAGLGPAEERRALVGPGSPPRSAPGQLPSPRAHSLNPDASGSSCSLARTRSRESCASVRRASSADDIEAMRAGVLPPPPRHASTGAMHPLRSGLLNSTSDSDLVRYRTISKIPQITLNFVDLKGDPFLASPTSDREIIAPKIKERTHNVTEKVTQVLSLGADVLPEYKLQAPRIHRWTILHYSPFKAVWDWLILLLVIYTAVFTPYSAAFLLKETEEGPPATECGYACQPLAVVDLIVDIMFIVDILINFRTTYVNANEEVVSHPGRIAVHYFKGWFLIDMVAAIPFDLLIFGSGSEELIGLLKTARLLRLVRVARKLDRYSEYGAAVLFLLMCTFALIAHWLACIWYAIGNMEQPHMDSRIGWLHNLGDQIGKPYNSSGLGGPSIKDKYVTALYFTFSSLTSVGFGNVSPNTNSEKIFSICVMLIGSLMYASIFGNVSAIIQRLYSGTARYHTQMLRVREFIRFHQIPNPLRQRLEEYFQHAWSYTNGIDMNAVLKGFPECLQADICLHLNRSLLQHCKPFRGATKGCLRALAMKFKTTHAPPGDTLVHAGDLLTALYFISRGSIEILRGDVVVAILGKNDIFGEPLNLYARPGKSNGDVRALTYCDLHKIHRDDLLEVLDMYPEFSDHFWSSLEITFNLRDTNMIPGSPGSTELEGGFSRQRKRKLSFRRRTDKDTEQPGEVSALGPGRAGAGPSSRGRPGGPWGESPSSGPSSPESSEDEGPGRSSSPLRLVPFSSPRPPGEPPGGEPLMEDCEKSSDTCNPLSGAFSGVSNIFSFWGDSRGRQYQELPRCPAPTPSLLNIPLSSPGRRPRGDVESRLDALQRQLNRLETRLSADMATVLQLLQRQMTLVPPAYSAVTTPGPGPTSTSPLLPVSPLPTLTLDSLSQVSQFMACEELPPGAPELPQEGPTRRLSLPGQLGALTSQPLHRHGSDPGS

This assay concerns the target human ether-à-go-go-related gene (hERG) potassium channel (human, UniProt Q12809). The assay is described as follows: primary screen, population patch clamp on CHO cells stably expressing hERG; higher = less effect of the substance.
On to `COC(=O)c1sc2nc(SCC(=O)N(C)c3ccccc3)n(N)c(=O)c2c1C`, for which the “hERG current change (%, negative = inhibition) at 10uM” value was 27.4%.
The result for `COc1cccc(Nc2ccc(C(=O)O)cc2N)c1` reads 11.3%; that for `O=C(c1ccco1)N1CCN(Cc2nc3ccccc3c(=O)n2-c2ccc(F)cc2)CC1`, -18.8%; that for `O=C(NCc1ccccc1)N1CCC(CO)(CCc2ccccc2)CC1`, -38%.
As for `O=c1oc(-c2ccc(Br)cc2)nc2ccccc12`, the “hERG current change (%, negative = inhibition) at 10uM” value was 17.8%.
The value for `CC1CC(C)CN(C(=O)c2ccc(-c3ccc([N+](=O)[O-])cc3)o2)C1` (stereo not drawn) was -69.1%; that for `Cl.O=C(CCN1CCOCC1)Nc1ccc(Cl)cc1` was 6.33%; that for `CCc1cccc2c(C(=O)C(NCCCOC)c3ccccc3)c[nH]c12` (stereo not drawn) was 2.05%.
The value for `Cc1ccc(C(C)C)c(OCC(=O)Nn2c(=O)[nH]c3ccccc3c2=O)c1` was -12.6%.
The result for `Cc1ccc(C(=O)NNC(=O)c2ccncc2)cc1S(=O)(=O)N1CCOCC1` reads 0.578%; that for `CN(Cc1ccccc1)CC(O)COc1ccc(CNCc2cc3ccccc3s2)cc1` (stereo not drawn), -25.7%.
As for `COc1ccc(N2CC(C(=O)NC3CC(C)(C)NC(C)(C)C3)CC2=O)cc1` (stereo not drawn), the “hERG current change (%, negative = inhibition) at 10uM” value is reported as -2.68%.
For the molecule `CCc1nc(C#N)c(N2CCOCC2)o1`, the “hERG current change (%, negative = inhibition) at 10uM” value was determined as 2.54%.
The result for `CNc1ncc(C(=O)c2ccccc2)s1` reads -1.56%; that for `CC(=O)N1CCN(C(=O)COC(=O)COc2ccc(C#N)cc2)CC1`, 4.54%; that for `C/C(=N/NC(=O)CNC(=O)C1COc2ccccc2O1)c1ccc([N+](=O)[O-])cc1` (stereo not drawn), -64.7%.
The result for `COc1ccc(OC)c(CN2CCCC(C(=O)N3CCCCC3)C2)c1.O=C(O)C(=O)O` (stereo not drawn) reads -32.1%; that for `CC[n+]1c(/C=C/C=C/N(C(C)=O)c2ccccc2)sc2ccccc21.[I-]`, -69.8%; that for `Cc1cc2c(C)nc(Cc3ccccc3)nc2o1`, 14.7%.
The result for `O=C(CSc1nnc2c(n1)[nH]c1ccc(F)cc12)N1CCOCC1` reads 5.63%; that for `O=C(OCC(=O)N1CCCc2ccccc21)c1ccc(Cl)nc1`, -3.94%.
Turning to `COc1ccc(-c2sc(NC(=O)c3ccc(C)cc3)nc2-c2ccc([N+](=O)[O-])cc2)cc1`, the “hERG current change (%, negative = inhibition) at 10uM” value is on record as 9.66%.
The result for `OCCNCCCOc1cc(Cl)ccc1Cl` reads -14.4%; that for `CCCN1CCN(CC(=O)Nc2nc3ccccc3s2)CC1`, -49.9%; that for `COc1ccc(-c2cc(C(=O)N(C)Cc3cccc(OC)c3OC)c3ccccc3n2)cc1OC`, -28.8%.
The value for `O=C(c1cnn2c1NC(c1ccc(Br)cc1)CC2C(F)(F)F)N1CCN(C23CC4CC(CC(C4)C2)C3)CC1` (stereo not drawn) was -7.5%; that for `C/C=C(\C)CN1CCCC(N(C)CCc2ccc(OC)c(OC)c2)C1` (stereo not drawn) was -27.5%; that for `CCOc1ccc(/C=N/NC(=O)c2csc(C)c2C)c(OCC)c1` was 6.43%.
The result for `Cc1oc(-c2ccccc2F)nc1CN1CCC(C(=O)NCc2cccs2)CC1` reads -63.7%; that for `O=C(NCCc1ccccn1)c1nc(Cn2cc(Br)cn2)no1`, 11.4%; that for `CCOc1ccc(NC(=O)C(CC)n2nc(C)c3c(C)n(-c4ccccc4)nc3c2=O)cc1` (stereo not drawn), -30.1%.
Turning to `COCCCNC(=O)c1cc(-c2cccnc2)nc2ccccc12`, the “hERG current change (%, negative = inhibition) at 10uM” value is recorded as 16.6%.
The value for `CCOC(=O)c1cnc2c(OC)cccc2c1Nc1ccc2c(c1)OCCO2` was -56.3%.
Consider `O=C(N/N=C/c1ccc(O)cc1)c1csc2c1CCCC2`, for which the “hERG current change (%, negative = inhibition) at 10uM” value is given as -19.7%.
The result for `COc1cc(NC(=O)[C@@H](NC(=O)c2ccco2)C(C)C)c(OC)cc1NC(=O)c1ccccc1` reads -36%.
The value for `Cc1ccc(-n2nc3c(=O)n(C(C)C(=O)NCCC4=CCCCC4)nc(C)c3c2C)cc1` (stereo not drawn) was -51.4%; that for `Cc1nc2cc(C(=O)O)ccc2s1` was 5.41%.
With `Cc1cccc2sc(N(CCCN3CCOCC3)C(=O)CS(=O)(=O)c3ccc(F)cc3)nc12.Cl`, the “hERG current change (%, negative = inhibition) at 10uM” value was -16.9%.
The result for `CCOC(=O)C1CCN(C(=O)CCc2c(C)nc3c(-c4ccc(F)cc4)c(C)nn3c2C)CC1` reads -71.1%; that for `CN(CC(=O)NCc1ccncc1)S(=O)(=O)c1ccc(F)cc1`, -0.77%; that for `COc1ccc(NC(=O)CCNS(=O)(=O)c2cc(Br)cnc2N)c(OC)c1`, 8.51%.
As to `O=C(Nc1ccc(-n2cnnn2)cc1)C1CCC1`, the “hERG current change (%, negative = inhibition) at 10uM” value was 11.3%.
The result for `Cc1cc(Cl)c2oc(C(=O)N(C)CCCCN3CCOCC3)c(C)c2c1` reads -46%; that for `CN1CCN(C(=O)c2ccc3c(c2)N(Cc2cccc(Cl)c2)C(=O)c2ccccc2S3=O)CC1` (stereo not drawn), -19.5%.
The value for `O=C(O)COc1ccc(Cl)cc1Cl` was 7.53%; that for `O=C(c1cc2sccc2n1Cc1ccccc1)N1CCc2ccccc21` was -2.82%; that for `O=[N+]([O-])c1ncn(C23CC4CC(CC(C4)C2)C3)n1` was -8.76%.
The value for `CCC1=Nc2cc(C(=O)NCCN3CCOCC3)ccc2Sc2ccc(C)cc21` was -82.3%.
Turning to `O=C(O)C(=O)O.O=C(c1ccccc1F)N1CCN(C2CCC(c3ccccc3)CC2)CC1` (stereo not drawn), the “hERG current change (%, negative = inhibition) at 10uM” value is -60.5%.
The value for `CCCCOc1ccc(NC(=O)CN2CCN(C(=O)OCC)CC2)cc1.Cl` was -28.6%; that for `COc1ccc(NC(=O)CN(C)C(=O)c2ccc(N3CCOCC3)c([N+](=O)[O-])c2)cc1` was -46.3%.
The result for `CCc1ccc(NC(=S)N(CCN2CCCCC2)Cc2ccco2)cc1` reads -75.4%; that for `Cc1cc(C)c(C)c(S(=O)(=O)N2CCC(C(=O)NCC(c3ccccc3)N(C)C)CC2)c1C` (stereo not drawn), -48.9%.
Regarding `O=Cc1cc([N+](=O)[O-])ccc1N1CCN(Cc2ccc3c(c2)OCO3)CC1`, the “hERG current change (%, negative = inhibition) at 10uM” value is given as -67.5%.
The value for `Cc1ccc(CNS(=O)(=O)CCNC(=O)c2ccccc2)cc1` was -33.5%.
The value for `Cc1ccc(NC(=O)CCN2CCOCC2)cc1C` was 14.1%; that for `Cc1ccc(NC2=NCC(=O)N2Cc2ccc3c(c2)OCO3)cc1` was -5.93%; that for `O=C(Nc1ccc(S(=O)(=O)N2CCCC2)cc1)c1ccccc1` was -7.24%.
The value for `C=CCc1ccc(OCC(O)CN2CCN(Cc3ccccc3)CC2)c(OC)c1.Cl` (stereo not drawn) was -77%; that for `CCCCC1(CCCC)C(=O)NC(=Nc2cccc(C)c2)NC1=O` was 0.0469%.
